JMJD2A Tudor: inhibitors of human JMJD2A Tudor domain | O75164 | Potency, µM (titrated, usually from 114 µM), actives largely listed as inhibitors | AID 504339 | AlphaScreen JMJD2A-Tudor / H3K4me3 peptide binding | 390,000 compounds, 4.4% hits; also: nearly all actives have a fitted effect of over 50% in size
Sfp inh: Sfp phosphopantetheinyl transferase inhibition; 310,000 compounds, 3.5% hits; Q9F4F7; Biochemical Sfp PPTase activity, qHTS; Potency, µM, most hits filed as inhibitors; AID 1490;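 also: the enzyme is Sfp with the accession as filed and its product quenches rhodamine fluorescence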
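Compounds were incubated with enzyme (final 15 nM) for 15 min at room temperature before substrate addition started the reaction. Fluorescence at 525 nm excitation, 598 nm emission was recorded immediately and after 30 minutes.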
G9a inh: G9a (human) methyltransferase inhibition. G9a H3K9 monomethylation, AlphaScreen, 2 h. 350,000 compounds, 8.8% hits. Potency, µM (series often up to 102 µM), hits mostly inhibitors. AID 504332; also: nearly all actives have a fitted effect of over 75% in size
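Using a bead-based AlphaScreen, monomethylated H3K9 product from 2 h room-temperature reactions (G9a 20 nM, peptide 500 nM, SAM 20 uM) was detected with 0.5 ug/mL rabbit anti-H3K9me1 antibody.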
BAZ2B inh: BAZ2B (human) inhibition. Q9UIF8. 360,000 compounds, 4.4% hits. Potency, µM (doses to about 114 µM), most hits filed as inhibitors. AID 504333. AlphaScreen BAZ2B-H3K14Ac peptide displacement; also: nearly all actives have a fitted effect of over 60% in size
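Complex of BAZ2B and biotin-H3K14Ac (50 nM apiece) forms over 30 min at RT, then faces library compounds up to 110 uM for another 30 min; AlphaScreen beads added, 20 min dark incubation, luminescence read.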
L3MBTL1 inh: blocks human L3MBTL1; Q9Y468; 230,000 compounds, 0.66% hits; AlphaScreen L3MBTL1–H3K9me1 peptide binding; Potency, µM (top dose mostly 57.1 µM), actives largely listed as inhibitors; AID 485360; also: nearly all actives have a fitted effect of over 60% in size
Target sequence (Q9Y468 whole entry, looked up): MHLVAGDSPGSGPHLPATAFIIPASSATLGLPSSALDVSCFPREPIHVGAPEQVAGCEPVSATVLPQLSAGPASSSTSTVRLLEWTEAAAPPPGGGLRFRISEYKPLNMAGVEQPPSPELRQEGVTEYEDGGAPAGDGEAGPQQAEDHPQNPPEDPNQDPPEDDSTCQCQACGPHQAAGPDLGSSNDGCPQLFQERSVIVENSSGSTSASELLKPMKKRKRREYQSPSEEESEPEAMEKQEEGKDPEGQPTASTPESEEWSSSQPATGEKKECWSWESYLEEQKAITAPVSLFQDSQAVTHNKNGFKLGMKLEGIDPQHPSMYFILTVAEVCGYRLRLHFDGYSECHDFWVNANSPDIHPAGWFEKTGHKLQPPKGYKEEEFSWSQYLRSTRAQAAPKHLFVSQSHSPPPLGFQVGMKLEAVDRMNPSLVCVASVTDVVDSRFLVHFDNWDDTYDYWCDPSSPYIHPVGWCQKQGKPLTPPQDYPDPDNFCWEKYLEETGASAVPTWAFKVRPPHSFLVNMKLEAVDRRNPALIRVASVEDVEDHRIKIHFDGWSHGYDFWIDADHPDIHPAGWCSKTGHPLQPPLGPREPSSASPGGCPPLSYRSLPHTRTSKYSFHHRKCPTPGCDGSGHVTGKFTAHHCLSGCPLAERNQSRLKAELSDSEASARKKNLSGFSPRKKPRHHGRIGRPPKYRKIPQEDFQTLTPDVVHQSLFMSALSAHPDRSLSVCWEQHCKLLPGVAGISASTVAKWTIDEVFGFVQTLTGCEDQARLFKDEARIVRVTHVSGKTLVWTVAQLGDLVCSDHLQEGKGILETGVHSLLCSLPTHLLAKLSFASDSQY
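AlphaScreen assay: L3MBTL1 (50 nM final) was preincubated 30 min at room temperature with biotinylated H3(1-15)K9me1 peptide (75 nM final), then 30 min with library compounds; streptavidin donor and nickel chelate acceptor beads (10 ug/mL final) added, 30 min dark.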
HP1b chromo inh: inhibitors of HP1-beta chromodomain binding to methylated histone tails | AlphaScreen HP1-beta / biotin-H3K9me3 peptide binding | Potency, µM (doses to about 114 µM), most hits filed as inhibitors | P83916 | 390,000 compounds, 0.56% hits; also: nearly all actives have a fitted effect of over 70% in size
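HP1-beta protein (50 nM final) preincubated 30 min at room temperature with biotinylated H3(1-18)K9me3 peptide (50 nM) in PBS pH 7.4, 0.01% Tween-20, then compound added for 30 min. AlphaScreen streptavidin donor/nickel chelate acceptor beads (10 ug/mL final), 30 min dark, luminescence read.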
Numbers stand for hits; [ ] = remark or other dose. Shown are actives, neighbours in structure and some others; about 12% of the full set was active somewhere. Calls follow the shape of the dose curve; as a rule, active = well fitted curve in the direction sought with a large enough effect; inconclusive = small, poorly fitted or top-dose-only effect, or another doubt; inactive = no such curve, though single readings can be large; an effect the other way counts as inactive or inconclusive.

O=C(O)CCC(=O)NNc1nc(-c2ccccc2)c2cc(Cl)ccc2n1 was read as JMJD2A Tudor inactive, Sfp inh inactive, G9a inh inactive, BAZ2B inh inactive and HP1b chromo inh inactive.
`COc1cc2nc(N(CCN(C)C)C(=O)c3ccc(S(=O)(=O)N(C)CC4CCCO4)cc3)sc2cc1OC` (stereo unspecified) gave JMJD2A Tudor inactive, Sfp inh inactive, G9a inh 31.6µM, BAZ2B inh inconclusive and HP1b chromo inh inactive.
Screening O=C(O)Cc1ccc(O)c(O)c1 returned JMJD2A Tudor 56µM, Sfp inh 40µM, G9a inh 0.24µM, BAZ2B inh inactive and HP1b chromo inh inconclusive.
For COc1cc(-c2ccc3ncnc(NCC4CCCO4)c3c2)cc(OC)c1OC (stereo unspecified) the results were JMJD2A Tudor inactive.
COc1ccc2c(c1)CCN=C2Cc1ccc(OC)c(OC)c1 was read as JMJD2A Tudor inactive, Sfp inh inactive, G9a inh 4µM, BAZ2B inh inactive, L3MBTL1 inh inactive and HP1b chromo inh inactive.
Screening CC(C)Oc1ccc(C(=O)NC2=NCCS2)cc1 returned JMJD2A Tudor inactive, Sfp inh 35.5µM, G9a inh 3.55µM, BAZ2B inh inactive and HP1b chromo inh inconclusive.
Cc1ccc(NC(=S)Nc2cccc(S(=O)(=O)Nc3c(C)n(C)n(-c4ccccc4)c3=O)c2)cc1 was read as JMJD2A Tudor inactive, Sfp inh inactive, G9a inh 45µM, BAZ2B inh inactive, L3MBTL1 inh inactive and HP1b chromo inh inactive.
For COc1ccc(N/N=C(\C#N)C(=O)NCCc2ccc(OC)c(OC)c2)cc1 the results were JMJD2A Tudor inconclusive, Sfp inh inactive, G9a inh 22.4µM, BAZ2B inh inconclusive, L3MBTL1 inh inactive and HP1b chromo inh inactive.
For COc1ccc(C=NNc2nc3c([nH]2)c(=O)n(C)c(=O)n3C)cc1 the results were JMJD2A Tudor inactive and HP1b chromo inh inactive.
`C=CCn1c(SCC(=O)NC2CCCCC2)nnc1-c1ccccn1` gave JMJD2A Tudor inactive, Sfp inh inactive, G9a inh inactive, BAZ2B inh 79.4µM and HP1b chromo inh inactive.
O=[N+]([O-])c1ccc(NC(c2ccccc2)c2ccc3cccnc3c2O)cc1 (stereo unspecified) was read as JMJD2A Tudor inconclusive and HP1b chromo inh inactive.
CCOC(=O)c1c(N)sc(C(=O)OCCOC)c1C was read as JMJD2A Tudor inactive, Sfp inh 25.1µM, G9a inh 11.2µM, BAZ2B inh inactive, L3MBTL1 inh inactive and HP1b chromo inh inconclusive.
`CNC(=S)N/N=C/c1cn(CCOc2ccccc2OC)c2ccccc12` gave JMJD2A Tudor inactive, Sfp inh inconclusive, G9a inh inactive, BAZ2B inh inconclusive, L3MBTL1 inh inactive and HP1b chromo inh inactive.
CCn1cc2c(n1)-c1c(oc(C(=O)Nc3ccc(Br)cc3F)c1C)CC2 was read as JMJD2A Tudor inactive, G9a inh inactive, BAZ2B inh inactive and HP1b chromo inh inactive.
Screening CN(C)c1ccc(NC(=O)CN2CCN(c3ccc(F)cc3)CC2)cc1 returned JMJD2A Tudor inactive, Sfp inh inactive, G9a inh inconclusive, BAZ2B inh inactive, L3MBTL1 inh inactive and HP1b chromo inh inactive.
For CCOC(=O)CC1C(=O)NCCN1C(=S)Nc1ccccc1 (stereo unspecified) the results were JMJD2A Tudor inactive, Sfp inh inconclusive, G9a inh inactive, BAZ2B inh inactive, L3MBTL1 inh inactive and HP1b chromo inh inactive.
Screening CCOc1cc(NC(=O)c2ccccn2)c(OCC)cc1NC(=O)c1ccccc1 returned JMJD2A Tudor inactive, Sfp inh inactive, G9a inh inactive, BAZ2B inh inactive, L3MBTL1 inh inactive and HP1b chromo inh inactive.
For O=C(O)c1cccc(CN2C(=O)SC(Nc3cccc4ccccc34)C2=O)c1 (stereo unspecified) the results were JMJD2A Tudor inactive, Sfp inh inconclusive, G9a inh 50.1µM, BAZ2B inh inconclusive, L3MBTL1 inh inactive and HP1b chromo inh inactive.
For O=C(CSc1nnc(NC2CCCCC2)s1)Nc1ccc(N2CCOCC2)cc1 the results were JMJD2A Tudor inactive, Sfp inh inactive, G9a inh inactive, BAZ2B inh inactive, L3MBTL1 inh inactive and HP1b chromo inh inactive.
CCCC(=O)Nc1nc(-c2ccc3c(c2)CCN3S(C)(=O)=O)cs1 was read as JMJD2A Tudor inactive, Sfp inh inactive, G9a inh inactive, BAZ2B inh inactive, L3MBTL1 inh inactive and HP1b chromo inh inactive.
For COc1ccc(OC)c(C(=O)/C=C/c2cccnc2)c1 the results were JMJD2A Tudor inactive, Sfp inh inactive, G9a inh 50.1µM, BAZ2B inh inactive and HP1b chromo inh inactive.
Screening O=C(Nc1ccccc1Cl)C1CCN(c2nc3ccccc3nc2C(F)(F)F)CC1 returned JMJD2A Tudor inactive, G9a inh inactive, BAZ2B inh inactive and HP1b chromo inh inactive.
Nc1ccc(N2CCN(c3cccc(Cl)c3)CC2)cc1 was read as JMJD2A Tudor 45µM, Sfp inh inactive, G9a inh 4µM, BAZ2B inh 35µM, L3MBTL1 inh inactive and HP1b chromo inh inconclusive.
For CCCC(O)c1nc2ccccc2n1Cc1ccccc1OC (stereo unspecified) the results were JMJD2A Tudor inactive, G9a inh inactive, BAZ2B inh inconclusive and HP1b chromo inh inactive.
For O=C(Cn1ncc(Cl)c(Cl)c1=O)NC(=O)NC1CCCCC1 the results were JMJD2A Tudor inactive, L3MBTL1 inh inactive and HP1b chromo inh inactive.
Screening NS(=O)(=O)c1cc2c(cc1Cl)NC(CSCc1ccccc1)=NS2(=O)=O returned JMJD2A Tudor inactive, Sfp inh inconclusive, G9a inh inactive, BAZ2B inh 89µM, L3MBTL1 inh inactive and HP1b chromo inh inactive.
`COc1ccc(O)c(/C=N/NC(=S)Nc2cccnc2)c1` gave JMJD2A Tudor 25µM, Sfp inh inactive, G9a inh inconclusive, L3MBTL1 inh 11µM and HP1b chromo inh inactive.
For CC1CN(CCCCOc2ccc(F)cc2)CC(C)O1 (stereo unspecified) the results were JMJD2A Tudor inconclusive, Sfp inh inactive, G9a inh 10µM, BAZ2B inh 50µM, L3MBTL1 inh inactive[11.4 µM] and HP1b chromo inh 50µM.
`CCOC(=O)C(=Cc1ccc2c(c1)OCO2)c1ccccc1` gave JMJD2A Tudor inactive and HP1b chromo inh inactive.
`CC1CCCN(C(=O)C2CC(=O)N(c3ccc(Cl)cc3)C2)C1` (stereo unspecified) gave JMJD2A Tudor inactive, Sfp inh inactive, G9a inh 45µM, BAZ2B inh inactive and HP1b chromo inh inactive.
O=C(NNc1ccccn1)C(=O)NNS(=O)(=O)c1ccc(F)cc1 was read as JMJD2A Tudor inactive, Sfp inh inactive, G9a inh inactive, BAZ2B inh 40µM, L3MBTL1 inh inactive and HP1b chromo inh inactive.

Bioassay records from PubChem.
